# Where “and” joins values, the source holds several entries; their conditions need not be identical. Equal values may be shown once. Results filed as inconclusive are left out. Unmarked numbers belong to inactive results. Calls of active or inactive are those of the source. The call rests on the fitted dose curve; in most records, active means well fitted curve in the direction sought with a large enough effect; inconclusive means small, poorly fitted or top-dose-only effect, or another doubt; inactive means no such curve, though single readings can be large; an effect the other way counts as inactive or inconclusive.
# Molecular target: Papain (Carica papaya) (UniProt P00784)
# Experiment: Primary qHTS assay for inhibitors of the protease papain (AID 1645873);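 further: papain turnover of Z-FR-AMC read as the AMC fluorescence gain over 10 min; on the % scale 0 is the no-effect control and ±100 the full control effect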
# Conditions: papain Z-FR-AMC cleavage, AMC fluorescence; series mostly up to 49.8 µM; activity change, negative = inhibition: at the top concentration
# Papain (Carica papaya), sequence (P00784 whole entry, looked up): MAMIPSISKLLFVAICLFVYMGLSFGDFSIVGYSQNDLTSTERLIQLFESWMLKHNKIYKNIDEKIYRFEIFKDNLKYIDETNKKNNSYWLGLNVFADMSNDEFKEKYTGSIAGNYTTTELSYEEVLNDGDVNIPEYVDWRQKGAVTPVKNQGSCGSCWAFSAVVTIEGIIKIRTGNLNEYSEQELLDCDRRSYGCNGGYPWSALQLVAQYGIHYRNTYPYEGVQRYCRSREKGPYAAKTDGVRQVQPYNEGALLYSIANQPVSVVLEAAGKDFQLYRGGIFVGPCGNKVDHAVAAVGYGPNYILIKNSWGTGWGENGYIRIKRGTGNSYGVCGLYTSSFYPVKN
row,SMILES,"activity change, negative = inhibition [%]"
1,O=C(O)c1cc2cc(Cc3cccnc3)ccc2o1,-12.2
2,COc1cc2c(cc1O)CC[C@@H]1[C@@H]2CC[C@]2(C)[C@@H](O)CC[C@@H]12,4.05
3,CC(=O)O[C@H]1C[C@@H]2CC[C@@H]3[C@H](CC[C@@]4(C)[C@H]3C[C@H]([N+]3(C)CCCCC3)[C@@H]4OC(C)=O)[C@@]2(C)C[C@@H]1[N+]1(C)CCCCC1,-10.9

# Molecular target: N-terminal Xaa-Pro-Lys N-methyltransferase 1 (Homo sapiens) (UniProt Q9BV86)
# Experiment: Confirmatory qHTS for Inhibitors of N-terminal methyltransferase 1 (NTMT1): MTaseGlo Assay (AID 1645874); further: nearly all actives have a fitted effect of over 65% in size; further: potency means the concentration at half of the fitted maximal effect;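 on activity change, negative = inhibition: luminescence from SAH made as NTMT1 methylates SPKRIA peptide using SAM; 0% = DMSO control and -100% = no-enzyme control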
# Conditions: NTMT1 enzyme, MTase-Glo SAH luminescence; series mostly up to 100 µM; activity change, negative = inhibition: at the top concentration
# Summary of the method: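 Compounds are incubated with 125 nM NTMT1 and 100 uM SAM for 15 min before the SPKRIA peptide (1 uM) starts a 30 min room-temperature methylation. SAH is measured by coupled luciferase luminescence and curves fitted to a Hill equation.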
# N-terminal Xaa-Pro-Lys N-methyltransferase 1 (Homo sapiens), sequence (Q9BV86 whole entry, looked up): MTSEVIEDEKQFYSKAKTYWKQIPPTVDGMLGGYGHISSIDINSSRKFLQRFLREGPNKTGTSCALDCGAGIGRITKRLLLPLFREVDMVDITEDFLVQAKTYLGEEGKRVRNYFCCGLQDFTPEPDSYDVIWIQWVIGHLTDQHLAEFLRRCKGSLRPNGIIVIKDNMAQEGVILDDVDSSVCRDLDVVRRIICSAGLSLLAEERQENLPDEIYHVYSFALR
SMILES,"activity change, negative = inhibition [%]",Potency
COC(=O)C1=C(C)NC(C)=C(C(=O)O[C@@H]2CCCN(Cc3ccccc3)C2)[C@@H]1c1cccc([N+](=O)[O-])c1,3.33,
Cc1c(C)n(Cc2ccccc2)c2ccc(C(=O)OCCN(C)C)cc12,,5.78 µM (active)
C[C@]12CC[C@@H]3c4ccc(O)cc4CC[C@H]3[C@@H]1C[C@@H](O)[C@@H]2O,-7.21,
CCCCC(CC)CN=C(N)NC(N)=NCCCCCCN=C(N)NC(N)=NCC(CC)CCCC (stereo not drawn),,18.3 µM (active)

# Test system: not listed separately
# Experiment: Primary qHTS for inhibitors of nuclear receptor binding SET domain protein 2 (NSD2) in an isogenic RCH-ACV NSD2 p.E1099K mutant (9B) (AID 1645876); further: nearly all actives have a fitted effect of over 70% in size; further: potency means the concentration at half of the fitted maximal effect; on activity change, negative = viability loss: on the % scale 0 is the no-effect control and ±100 the full control effect
# Conditions: RCH-ACV NSD2 E1099K (9B) viability, CellTiter-Glo, 72 h; series mostly up to 44.9 µM; activity change, negative = viability loss: at the top concentration
SMILES,Potency,"activity change, negative = viability loss [%]",outcome
COC(=O)C1=C(C)NC(C)=C(C(=O)O[C@@H]2CCCN(Cc3ccccc3)C2)[C@@H]1c1cccc([N+](=O)[O-])c1,21.1 µM (active) and 25.8 µM (active),,
Cc1c(C)n(Cc2ccccc2)c2ccc(C(=O)OCCN(C)C)cc12,10.6 µM (active),,
C[C@]12CC[C@@H]3c4ccc(O)cc4CC[C@H]3[C@@H]1C[C@@H](O)[C@@H]2O,inactive,,
Cc1ccc(C(=O)C(C)CN2CCCCC2)cc1 (stereo not drawn),,-11.8,
CC(C)(C)CC(C)(C)c1ccc(O)c(Cc2ccc(Cl)cc2Cl)c1,,-13.3,
C#C[C@]1(O)CC[C@H]2[C@@H]3CCc4cc(OC5CCCC5)ccc4[C@H]3CC[C@@]21C,,0.951,
COc1cc(NS(C)(=O)=O)ccc1Nc1c2ccccc2nc2ccccc12,0.417 µM (active),,
CCCCC(CC)CN=C(N)NC(N)=NCCCCCCN=C(N)NC(N)=NCC(CC)CCCC (stereo not drawn),0.75 µM (active),,
CCN(CC)C(=O)N1CCN(C)CC1,,,inactive
Oc1ccc(O)cc1,11.9 µM (active),,
COc1ccc(CCN2CCC(Nc3nc4ccccc4n3Cc3ccc(F)cc3)CC2)cc1,7.5 µM (active),,
C=C(CC)C(=O)c1ccc(OCC(=O)O)c(Cl)c1Cl,21.1 µM (active),,
Cc1ccc(O)c2ncccc12,10.6 µM (active),,
CC(CCc1ccccc1)NCC(O)c1ccc(O)c(C(N)=O)c1 (stereo not drawn),,-28.3,
CNCCC=C1c2ccccc2CCc2ccccc21,23.1 µM (active),,
CC[C@H](C)C(=O)O[C@H]1CCC=C2C=C[C@H](C)[C@H](CC[C@@H]3C[C@@H](O)CC(=O)O3)[C@H]21,14.8 µM (active),,
C[C@]12CC[C@@H]3c4ccc(O)cc4CC[C@H]3[C@@H]1CC[C@@H]2O,16.6 µM (active),,
COc1cc2c(cc1O)CC[C@@H]1[C@@H]2CC[C@]2(C)[C@@H](O)CC[C@@H]12,0.742 µM (active),,
CC(=O)O[C@]1(C(C)=O)CC[C@H]2[C@@H]3C[C@H](C)C4=CC(=O)CC[C@]4(C)[C@H]3CC[C@@]21C,25.8 µM (active),,

# Test system: not listed separately
# Experiment: Primary qHTS for inhibitors of nuclear receptor binding SET domain protein 2 (NSD2) in an RCH-ACV wild type WT cells (2C) (AID 1645877); further: nearly all actives have a fitted effect of over 70% in size; further: potency means the concentration at half of the fitted maximal effect; on activity change, negative = cell killing: on the % scale 0 is the no-effect control and ±100 the full control effect
# Conditions: RCH-ACV (leukaemia line) NSD2 WT (2C) viability, CellTiter-Glo, 72 h; series mostly up to 44.9 µM; activity change, negative = cell killing: at the top concentration
SMILES,Potency,"activity change, negative = cell killing [%]"
COC(=O)C1=C(C)NC(C)=C(C(=O)O[C@@H]2CCCN(Cc3ccccc3)C2)[C@@H]1c1cccc([N+](=O)[O-])c1,20.5 µM (active),
Cc1c(C)n(Cc2ccccc2)c2ccc(C(=O)OCCN(C)C)cc12,9.44 µM (active),
Cc1ccc(C(=O)C(C)CN2CCCCC2)cc1 (stereo not drawn),21.1 µM (active),
COc1cc(NS(C)(=O)=O)ccc1Nc1c2ccccc2nc2ccccc12,0.332 µM (active),
CCCCC(CC)CN=C(N)NC(N)=NCCCCCCN=C(N)NC(N)=NCC(CC)CCCC (stereo not drawn),0.841 µM (active),
Oc1ccc(O)cc1,15 µM (active),
COc1ccc(CCN2CCC(Nc3nc4ccccc4n3Cc3ccc(F)cc3)CC2)cc1,5.31 µM (active),
CC(CCc1ccccc1)NCC(O)c1ccc(O)c(C(N)=O)c1 (stereo not drawn),,-26.1
CNCCC=C1c2ccccc2CCc2ccccc21,20.6 µM (active),
CC[C@H](C)C(=O)O[C@H]1CCC=C2C=C[C@H](C)[C@H](CC[C@@H]3C[C@@H](O)CC(=O)O3)[C@H]21,14.8 µM (active),
C[C@]12CC[C@@H]3c4ccc(O)cc4CC[C@H]3[C@@H]1CC[C@@H]2O,7.42 µM (active),
COc1cc2c(cc1O)CC[C@@H]1[C@@H]2CC[C@]2(C)[C@@H](O)CC[C@@H]12,0.59 µM (active),

# Source: PubChem BioAssay (NCATS)
